Laboratory results: PubChem BioAssay AID463173 (ICCB-Longwood Screening Facility, Harvard Medical School, 2010)
Hit rate of the full screen: of about 52,000 compounds, about 4,300 (8.3%) were called active. Only a selection was taken, and actives are over-represented in it overall. Unmarked numbers belong to inactive results. No stated cut-off is given here; in the data, active means survival mostly below about 52% (no sharp cut-off); inactive means mostly above about 56%.

System: DeltatarO mutant
Experiment: S. aureus survival, RN4220 and DeltatarO strains – OD600, teichoic acid synthesis inhibitors, primary screen (AID 463173)
Details: S. aureus RN4220 wild type/DeltatarO growth, OD600, 18 h, stronger effect = lower value, screened at 18.75 µg/mL (by protocol)

| Compound | survival |
| --- | --- |
| CCOC(=O)Cn1c(=O)n(C2CCCCC2)c2nc(-c3ccc(C(C)C)cc3)nc(C(N)=O)c21 | 61% |
| COc1ccc(OCC2c3cc(OC)c(OC)cc3CCN2C(=O)c2c(F)cccc2F)cc1 (stereo not given) | 112% |
| Cn1nnnc1SCCCNCc1cccc(OCc2ccc(F)cc2)c1 | 115% |
| CC(Oc1ccccc1)C(=O)Nc1nc2ccc(S(N)(=O)=O)cc2s1 (stereo not given) | 102% |
| O=C(NCC(c1cccnc1)N1CCc2ccccc21)c1ccc(F)cc1 (stereo not given) | 100% |
| CCCCNc1nc2ccccc2c2nc(-c3ccccc3)nn12 | -1% (active) |
| Cc1ccc(NC(=O)CSc2ncc3c(n2)-c2ccc(Cl)cc2N(C)S3(=O)=O)cc1F | 69% |
| CC(C)OC(=O)/C(C#N)=C/c1ccc(-c2ccc(Cl)c(Cl)c2)o1 | 72% |
| COc1ccc(C(=O)Nc2cc(C)c(O)c(-c3nc4ccccc4s3)c2)cc1OC | 51% |
| O=C(Cn1nc(Cc2ccncc2)c2ccccc2c1=O)Nc1cccc(C(F)(F)F)c1 | 71% |
| Cc1nc(NC2CCN(Cc3nnnn3Cc3ccc4c(c3)OCO4)CC2)[nH]c(=O)c1C | 94% |
| CCOC(=O)c1cnc2c(C)cc(C)cc2c1Nc1ccccc1OCC | -1% (active) |
| CCN1CCc2c(sc(-n3cccc3)c2C(C)NC(=O)Nc2ccc(Br)cc2)C1 (stereo not given) | 102% |
| COc1c(Cl)cc(Cl)cc1/C=C(\C#N)c1nc(-c2ccc(Cl)cc2)cs1 | 122% |
| CCOC(=O)CCn1nc(C)c2c(C)n(-c3ccccc3)nc2c1=O | 87% |
| CC(C)(C)NC(=O)CSc1nc(-c2ccc(F)cc2)cc(C(F)(F)F)n1 | 72% |
| Cc1ccc2[nH]cc(S(=O)(=O)c3ccc(C)c(C)c3)c(=O)c2c1 | 81% |
| CC1CCN(C(=O)c2cc(-c3ccc(Cl)cc3)on2)CC1 | 66% |
| CCc1cccc(C)c1NC(=O)COCc1cc(-c2ccc3c(c2)OCO3)on1 | 101% |
| O=C(NCc1cccs1)c1ccc(Cn2c(SCc3ccccc3)nc3cccnc32)cc1 | 71% |
| Cc1cccc(-c2noc(-c3ccc(N4CCN(C)CC4)c([N+](=O)[O-])c3)n2)c1 | 22% (active) |
| Cc1cccc(CNC(=O)CCn2ccc3cc(S(=O)(=O)N4CCCC4)ccc32)c1 | 87% |
| Cc1ccc(C(=O)N2CCCCC2)cc1NC(=O)c1nsc2ccccc12 | -4% (active) |

| Compound | survival |
| --- | --- |
| Cc1cccc(C(=O)Nc2cc(-c3nc4cccnc4s3)ccc2C)c1 | 45% (active) |
| O=C(CN(c1ccc(Cl)c(C(F)(F)F)c1)S(=O)(=O)c1ccccc1)N1CCc2ccccc2C1 | 42% |
| CCOC(=O)c1sc(NC(=O)C2c3ccccc3Oc3ccccc32)c(C#N)c1C | 72% |
| CCCN1C(=O)c2[nH]nc(-c3ccccc3O)c2C1c1cccc(OCc2ccccc2)c1 (stereo not given) | 8% (active) |
| COc1ccc(C(=O)NCC(c2ccco2)S(=O)(=O)c2ccccc2)cc1 (stereo not given) | -4% (active) |
| O=C(NC1CCCCCC1)C1c2ccccc2C(=O)N1Cc1ccc(F)cc1 (stereo not given) | 111% |
| CCOc1ccccc1CN(CCc1ccc2c(c1)OCO2)Cc1cccc(OC)c1OC | 34% (active) |
| Cc1ccc(CCNc2ncnc3onc(-c4ccc(Cl)cc4)c23)cc1 | 46% |
| O=C(NCC(c1cccnc1)N1CCN(Cc2ccccc2)CC1)C(=O)Nc1cccc(Cl)c1 (stereo not given) | 77% |
| CC(=O)N1CCc2c(sc3c2c(=O)n(-c2ccccc2)c(=O)n3CC(=O)Nc2ccccc2)C1 | 91% |
| CCC(CC)C(=O)Nc1cc(-c2ccccc2F)nn1-c1ccccc1 | 76% |
| CCOC(=O)c1c(C)[nH]c(C)c1S(=O)(=O)NCC(=O)Nc1ccc(C)cc1C | 72% |
| CCN(CC)C(=O)c1cc2c(n(-c3ccc(OC)cc3)c1=O)CC(C)(C)CC2=O | 70% |
| CCn1c(=O)cc(SCC(=O)NCCc2cc(OC)ccc2OC)c2ccccc21 | 61% |
| COc1nc(-c2ccc(C)cc2)ccc1-c1noc(-c2ccc(C(C)(C)C)cc2)n1 | 47% |
| COC(=O)C(C)Oc1ccc(N2C(=O)c3ccccc3C2=O)cc1 (stereo not given) | 75% |
| CCOC(=O)c1cccc(NC(=O)Cn2nc3c(cc2=O)CCCC3)c1 | 37% (active) |
| COc1ccc(/C=C/C(=O)Nc2nc(-c3cccs3)ns2)cc1OC | 48% |
| COc1ccc(-c2cc(C(=O)O)n(Cc3ccccc3)n2)cc1 | 76% |
| O=C(Nc1ccc(-c2nc3cc(NC(=O)c4ccc(F)cc4)ccc3o2)cc1)c1ccc(F)cc1 | 75% |
| COc1ccc(-c2cc(C(F)(F)F)n3nc(C(=O)NCC45CC6CC(CC(C6)C4)C5)cc3n2)cc1OC | 137% |
| CCc1ccc(NC(=O)Cn2c(=O)n(-c3ccccc3C)c(=O)c3c2c2cc(OC)ccc2n3C)cc1 | 67% |
| Cc1ccc(-n2c3nc(=O)n(C)c(=O)c-3cc3ccccc32)c(C)c1 | 99% |

| Compound | survival |
| --- | --- |
| CCOc1ccc(NC(=O)Cn2c(=O)n(CCCCC(=O)NCc3ccc4c(c3)OCO4)c(=O)c3ccccc32)cc1 | 85% |
| O=C(Nc1ccc2c(c1)OCCO2)C1CCCN(S(=O)(=O)Cc2ccccc2)C1 (stereo not given) | 102% |
| COCCCNC(=O)c1ccc2c(c1)N(Cc1ccccc1F)C(=O)c1ccccc1S2=O (stereo not given) | 83% |
| COc1cccc(C2CC(=O)Nc3c2ccc(C)c3C)c1OC (stereo not given) | 94% |
| NC(=O)CN(C1CCCCC1)S(=O)(=O)c1ccc(Br)cc1 | 96% |
| O=C(/C=C/c1ccccc1)Nc1nc2n(n1)C(c1ccc(Cl)cc1)C=C(c1ccccc1)N2 (stereo not given) | 38% (active) |
| COc1nc(-c2ccc(C)cc2)ccc1-c1noc(-c2ccccc2Br)n1 | 19% (active) |
| CCOC(=O)c1c(C)c(-c2ccccc2)n(CC(=O)Nc2ccc(OCC)cc2)c1C | 73% |
| CC(C)(C)C1CCc2oc3ccc(NS(=O)(=O)c4cc(Cl)ccc4Cl)cc3c2C1 (stereo not given) | 73% |
| CS(=O)(=O)N(CC(=O)O)c1ccc(Cl)cc1 | 105% |
| Cc1ccc(S(=O)(=O)NC2(C(F)(F)F)C(=O)Nc3c2c(=O)[nH]c(=O)n3-c2ccccc2)cc1 (stereo not given) | 89% |
| CCOC(=O)c1cnc2c(C)cc(C)cc2c1NCCN1CCOCC1 | 32% (active) |
| COc1cccc(CNC(=O)COc2cc(=O)n(C)c3ccccc23)c1 | 72% |
| COc1ccc(Nc2c(-c3ccccn3)nc3ccc(Cl)cn23)cc1 | 93% |
| CC(C)N(Cc1ccccc1)C(=O)CCS(=O)(=O)c1cc2c(cc1Cl)NC(=O)CO2 | 103% |
| CC(C)Cn1cc(NC(=O)N2CCN(c3ccc(F)cc3)CC2)c2ccccc2c1=O | 99% |
| CN1C(C(=O)Nc2cccc(O)c2)=CC(c2cccs2)=NS1(=O)=O | 87% |
| Cc1ccc2c(=O)cc(C(=O)Nc3c(C)cccc3C)oc2c1 | 44% (active) |
| CC1(N2CCOCC2)CC(=O)N(c2ccccc2)O1 (stereo not given) | 62% (active) |
| CCc1ccc(CNC(=O)c2c(C)oc3ncnc(N4CCOCC4)c23)cc1 | 128% |
| CC(=O)N1CCCc2cc(S(=O)(=O)N3CCCC(C(=O)Nc4ccc(C)cc4C)C3)ccc21 (stereo not given) | 71% |
| Cc1nc(N2CCOCC2)c2c(C(=O)N3CCN(c4ccc(Cl)cc4)CC3)c(C)oc2n1 | 92% |
| Cc1ccc(CNc2ccc(-c3nc(-c4ccccn4)no3)cc2[N+](=O)[O-])cc1 | 104% |

| Compound | survival |
| --- | --- |
| COc1cccc(NC(=O)CSc2cc(C)c3ccccc3n2)c1 | 72% |
| Cc1ccc(CN2c3ccccc3-c3nc(SCC(=O)NCCc4ccccc4)ncc3S2(=O)=O)cc1 | 55% |
| COCCCNc1nc2cc(OC)c(OC)cc2c2nc(-c3ccccc3)nn12 | 47% (active) |
| COc1ccccc1NC(=O)CSc1nc(-c2cccc(Cl)c2)nc2c1Cc1c(CO)cnc(C)c1O2 | 87% |
| COc1ccc(NC(=O)CSc2nc3ccccc3[nH]2)cc1 | 70% |
| COc1ccc(Cn2nnnc2C(c2ccccc2)N2CCC(C)CC2)cc1 (stereo not given) | 68% |
| COc1ccccc1OC(C)C(=O)Nc1cccc(-c2nc3ccccc3o2)c1 (stereo not given) | 18% (active) |
| O=C(O)CCN1C(=O)CSC1=O | 72% |
| CCc1ccc(CNC(=O)CCSCc2ccccc2F)cc1 | 96% |
| CCC(C)(C)NC(=O)Cn1c(-c2ccc(C)cc2)noc1=O | 86% |
| COc1ccc(-c2ccc(CCC(=O)O)n2-c2cc(Cl)ccc2O)cc1 | 52% |
| COc1ccc(NC(=O)C(CC(C)C)NS(=O)(=O)c2ccc3c(c2)oc(=O)n3C)cc1Cl (stereo not given) | 127% |
| COc1ccc(-c2cn3c(n2)sc2cc(C(=O)NCCCN4CCCCCC4)ccc23)cc1 | 64% |
| Cc1cc(C)cc(NC(=O)Cn2c(=O)n(Cc3ccco3)c(=O)c3oc4ccccc4c32)c1 | 106% |
| c1ccc(Cn2nnnc2C(c2ccccc2)N2CCN(Cc3ccncc3)CC2)cc1 (stereo not given) | 78% |
| CC(C)NC(=O)C1CC(=O)N(c2ccc(Oc3ccccc3)cc2)C1 (stereo not given) | 87% |
| COc1ccc(-c2noc(CC(=O)N(C)c3cccc(C)c3)n2)cc1 | 68% |
| COCCn1c(CNC(=O)c2cccc(C)c2)nc2cccnc21 | 95% |
| Cc1ccc(NC(=O)C2CCN(c3ncccn3)CC2)cc1F | 53% (active) |
| O=c1c2sc3ccccc3c2n(Cc2ccccc2)c(=O)n1CCc1ccccc1 | 71% |
| CCC(=O)N1CCc2cc(Br)cc(S(=O)(=O)N3CCCC(C(=O)Nc4ccc(OC)cc4OC)C3)c21 (stereo not given) | 65% |
